# Data: PubChem BioAssay
# Active and inactive are the calls of the source.
# Assay: forskolin-driven CRE-LacZ activity in PC12 – cell-based, CRE-LacZ reporter, forskolin-stimulated, primary screen (AID 1146);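 further: beta-galactosidase reporter signal reflecting CREB driven transcription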
# Conditions: luminescence, 4.5 h, higher = more signal, called active from +8 up or from −8 down
row,SMILES,z-score
1,CC[C@@H]1C=C(C(=O)O)[C@H](c2ccc(Br)cc2)N1S(=O)(=O)c1ccc(C)cc1,0.472 (inactive)
2,O=C1c2ccccc2[C@](Cc2ccccc2I)(C(=O)NCCN2CCOCC2)[C@H](c2ccc(CO)cc2)N1Cc1ccccc1Cl,-1.01 (inactive)
3,COC(=O)[C@@]1(Cc2ccc(OC)cc2)[C@H]2c3cc(C(=O)N4CCCC4)n(CCN4CNCC4=O)c3C[C@H]2CN1C(=O)c1ccccc1,-0.0971 (inactive)
4,COC(=O)[C@@]1(Cc2ccc(OC)cc2)[C@@H]2C(=CC(=O)[C@H]2CC(=O)C(=O)N2CCCC2)CN1C(=O)c1ccccc1,0.0528 (inactive)
5,C=CCNC(=O)[C@@H]1[C@H]2C(=O)O[C@H](c3ccccc3)[C@H](c3ccccc3)N2[C@H](c2ccc(O)cc2)[C@@]12C(=O)N(C(=O)OCCOC)c1ccc(C#CCNC(N)=O)cc12,0.273 (inactive)
6,Cc1ccc(S[C@]2(C(=O)NCCCN(C)C)CC(=O)N(Cc3cc(C(F)(F)F)cc(C(F)(F)F)c3)[C@@H]2c2ccc(CO)cc2)cc1,1.19 (inactive)
7,COc1ccc([Si](C)(C)[C@H]2[C@H](CCO)O[C@@]3(C(=O)N(Cc4ccc(N(C=O)c5ccccc5)cc4)c4ccccc43)[C@@H]2C)cc1,-1.24 (inactive)
8,[N-]=[N+]=Nc1ccccc1[C@H]1OC(c2ccc(OCCCO)cc2)=N[C@@]1(CCS(=O)(=O)c1ccccc1)C(N)=O,-1.12 (inactive)
9,NC(=O)NCC#Cc1ccc2c(c1)[C@]1(C(=O)N2)[C@H](c2ccccc2OCCO)N2[C@H](c3ccccc3)[C@H](c3ccccc3)OC(=O)[C@H]2[C@@H]1C(=O)Nc1nc2ccccc2s1,0.335 (inactive)
10,CCCC=C(CCC)[C@@H](NC(=O)c1cccs1)c1ccc(C(F)(F)F)cc1,0.796 (inactive)
11,CN(C)C(=O)[C@]1(Cc2ccccc2N=[N+]=[N-])N=C(c2ccc(OCCCO)cc2)O[C@@H]1c1ccccc1N=[N+]=[N-],-1 (inactive)
12,COC(=O)[C@@]1(Cc2ccc(OC)cc2)[C@H]2c3cc(C(=O)N(C)C)n(Cc4ccccn4)c3C[C@H]2CN1C(=O)c1ccccc1,0.97 (inactive)
13,COC(=O)[C@@]1(Cc2ccc(F)cc2)[C@H]2c3cc(C(=O)N4CCCC4)n(CCCNc4ncc(C(F)(F)F)cc4Cl)c3C[C@H]2CN1C(=O)c1ccccc1,-0.152 (inactive)
14,O=C(CS)NCCCCCCNC(=O)[C@@H]1C[C@@H]2C(=O)NCC(=O)N2[C@@H]1c1cccc(OCCO)c1,-0.695 (inactive)
15,CCOC(=O)C[C@H]1[C@H](OC(=O)c2ccccc2-c2ccccc2)[C@@H](NC(=O)CC(C)C)c2cc(OCCCO)ccc2N1C(=O)Cc1ccc(OC)cc1,0.0967 (inactive)
16,COc1ccc([C@H]2OC[C@@H]3C[C@@H](Cc4ccccc4)C(=O)N32)cc1,0.627 (inactive)
17,COc1ccc(CCNC(=O)[C@@]2(C)c3ccccc3C(=O)N(C(C)C)[C@H]2c2ccc(CO)cc2)cc1,0.727 (inactive)
18,C=CCOC(=O)[C@@H]1[C@H]2C(=O)O[C@H](c3ccccc3)[C@H](c3ccccc3)N2[C@H](c2ccc(OCCOC(=O)[C@@H]3C[C@@H]4C(=O)NCC(=O)N4[C@@H]3c3ccc(O)cc3)cc2)[C@@]12C(=O)Nc1ccc(I)cc12,-0.974 (inactive)

row,SMILES,z-score
1,O=C1C[C@@](C(=O)NCCN2CCOCC2)(c2ccc([N+](=O)[O-])cc2)[C@@H](c2ccc(CO)cc2)N1CC12CC3CC(CC(C3)C1)C2,-0.0481 (inactive)
2,COCCOC(=O)N1C(=O)[C@@]2(c3cc(C#CCC(C(=O)OC)C(=O)OC)ccc31)[C@H](C(=O)Nc1nc3ccccc3s1)[C@H]1C(=O)O[C@H](c3ccccc3)[C@H](c3ccccc3)N1[C@@H]2c1ccccc1OCCO,0.401 (inactive)
3,COC(=O)[C@@]1(Cc2ccccc2)[C@H]2c3cc(C(=O)N(C)C)n(Cc4ccsc4Br)c3C[C@H]2CN1C(=O)c1ccccc1,0.751 (inactive)
4,CC1CC/C=C\[C@H]2OC34C=CCN(C(C)(C)C)C(=O)[C@H]3N(CCO)C(=O)[C@@H]4C2C(=O)O1 (stereo partly specified),-0.237 (inactive)
5,C=C(CCCC)/C(=C/C[C@@H](OC(C)=O)c1ccc(OCCO)cc1)c1cnc2ccccc2c1,-0.438 (inactive)
6,CC(C)C(O)C1C=CC2C(=O)N(c3ccccc3)C(=O)C2N1Nc1ccc([N+](=O)[O-])cc1 (stereo unspecified),-0.343 (inactive)
7,C=C(COC)/C(=C/C[C@H](OC(C)=O)c1ccc(CO)o1)c1cc(C(=O)OC)ccc1OC,1.71 (inactive)
8,COC(=O)[C@@]1(Cc2ccc(OC)cc2)[C@H]2c3cc(C(=O)N(C)C)n(C)c3C[C@H]2CN1C(=O)c1ccccc1,0.0225 (inactive)
9,CCOC(=O)[C@H]1C/C=C/C[C@H](C(=O)OCC)C(=O)O[C@H]2[C@@H](OC)O[C@H](CO)[C@@H](OC(=O)c3c(OC)cccc3OC)[C@@H]2OC1=O,1.33 (inactive)
10,CC(C)NC(=O)[C@@]1(c2ccc([N+](=O)[O-])cc2)CC(=O)N(C2CCCCC2)[C@@H]1c1ccc(CO)cc1I,-0.727 (inactive)
11,CN1C(=O)C2C=CC(C(O)c3ccc([N+](=O)[O-])cc3)N(N3CCCCC3)C2C1=O (stereo unspecified),0.316 (inactive)
12,COCCOC(=O)N1C(=O)[C@@]2(c3cc(C#CCNC(N)=O)ccc31)[C@H](C(=O)N1CCN(c3ncccn3)CC1)[C@H]1C(=O)O[C@H](c3ccccc3)[C@H](c3ccccc3)N1[C@@H]2c1ccc(OCCO)cc1,-0.0748 (inactive)
13,O=C1NC(=O)C2C1C=CC(C(O)c1cc(C(F)(F)F)cc(C(F)(F)F)c1)N2Nc1ccccn1 (stereo unspecified),0.403 (inactive)
14,COCCOC(=O)N1C(=O)[C@@]2(c3ccccc31)[C@H](C(=O)N1CCc3cc(OC)c(OC)cc3C1)[C@H]1C(=O)O[C@H](c3ccccc3)[C@H](c3ccccc3)N1[C@@H]2c1ccc(OCCO)cc1,-0.653 (inactive)
15,COC(=O)C(CC#Cc1ccc2c(c1)[C@]1(C(=O)N2)[C@H](C(=O)Nc2nc3ccccc3s2)[C@H]2C(=O)O[C@H](c3ccccc3)[C@H](c3ccccc3)N2[C@@H]1c1ccccc1OCCO)C(=O)OC,0.372 (inactive)
16,CN1C(=O)C2C=CC(C(O)c3ccccc3)N(N(c3ccccc3)c3ccccc3)C2C1=O (stereo unspecified),0.635 (inactive)
17,COC(=O)[C@@]1(CCS(=O)(=O)c2ccccc2)N=C(c2ccc(OCCCO)cc2)O[C@H]1c1ccccc1CN=[N+]=[N-],-1.43 (inactive)
18,COC(=O)[C@H](Cc1ccccc1)N1CC2=C[C@@H](C3CC3)n3c(=O)n(C)c(=O)n3[C@H]2[C@@H]1[C@@H](O)Cc1ccccc1,-0.269 (inactive)
